Data as given in PubChem BioAssay (NCI).
About 83,000 compounds went through this panel and 20% of them were active in at least one assay; those are over-represented in the sample as a whole.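 How to read the values: 0–100, growth inhibition (40 = 60% inhibited); 0, no net growth; -100 to 0, cell death (-40 = 40% of starting cells died; -100 = all dead).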 Values without a mark were called inactive. The source made the active and inactive calls. How the source made its calls: active means growth percent below 10; inactive means the rest.

Key:
Assay in all cases: NCI-60 one-dose screen, 48 h (100 = growth as untreated, 0 = no growth, -100 = all killed)
Conditions in all cases: 10 µM unless noted
HCT-15 colon = test system: HCT-15 colon
HT29 colon = test system: HT29 colon
SNB-19 CNS = test system: SNB-19 CNS
U251 CNS = test system: U251 CNS
PC-3 prostate = test system: PC-3 prostate
SK-MEL-5 melanoma = test system: SK-MEL-5 melanoma
UACC-62 melanoma = test system: UACC-62 melanoma
LOX IMVI melanoma = test system: LOX IMVI melanoma
SK-MEL-28 melanoma = test system: SK-MEL-28 melanoma
SK-MEL-2 melanoma = test system: SK-MEL-2 melanoma
EKVX NSCLC = test system: EKVX NSCLC
UO-31 renal = test system: UO-31 renal
TK-10 renal = test system: TK-10 renal
ACHN renal = test system: ACHN renal
CAKI-1 renal = test system: CAKI-1 renal
A498 renal = test system: A498 renal
CCRF-CEM leukemia = test system: CCRF-CEM leukemia
MOLT-4 leukemia = test system: MOLT-4 leukemia
SN12C renal = test system: SN12C renal
SNB-75 CNS = test system: SNB-75 CNS

Row | Structure (SMILES) | growth (HCT-15 colon) | growth (HT29 colon) | growth (SNB-19 CNS) | growth (U251 CNS) | growth (PC-3 prostate) | growth (SK-MEL-5 melanoma) | growth (UACC-62 melanoma) | growth (LOX IMVI melanoma) | growth (SK-MEL-28 melanoma) | growth (SK-MEL-2 melanoma) | growth (EKVX NSCLC) | growth (UO-31 renal) | growth (TK-10 renal) | growth (ACHN renal) | growth (CAKI-1 renal) | growth (A498 renal) | growth (CCRF-CEM leukemia) | growth (MOLT-4 leukemia) | growth (SN12C renal) | growth (SNB-75 CNS) [%]
1 | O=c1c(Cc2ccc(F)cc2)cc(-c2ccccc2)nn1C/C(=N/O)c1ccccc1 | 44.5% | 20.3% | 58.3% | 34.5% | 25.9% | 36.6% | 33.6% | 53.1% | 62% | 36.8% | 29.1% | 30.9% | 63.5% | 40.3% | 47% | 9.7% (active) | 34.6% | 16.1% |  | 
2 | C/C(=C(\c1ccc(OCCCN(C)C)cc1)c1ccc(OC(=O)Cc2ccccc2)cc1)c1ccc(Cl)cc1 | 45.2% | 4.56% (active) | 89.8% | 55% | 75.9% | 82.7% | 81.8% | 3.29% (active) | 76.4% | 92.7% | 70.4% | 62% | 87.8% | 94.3% | 83.7% | 103% | 66.4% | 48.7% | 87.3% | 
3 | COc1ccc(CNc2c3ccccc3nc3ccccc23)cc1OC | 10.3% | 4.44% (active) | 21.8% | 23.2% | 22% | 17.5% | 26.8% | -3.83% (active) | 35.2% | 38.6% | 15.2% |  |  | 4.11% (active) | 10.5% | -12.1% (active) | 30.5% | 10.6% |  | 
4 | O=C(/C=C/c1ccco1)c1ccc(Nc2ccnc3cc(Cl)ccc23)cc1 | 59.7% | 23.4% | 95.1% | 56.5% | 80.5% | 68.8% | 108% | 76.6% | 103% | 86.5% | 85.2% | 94.8% | 116% | 96.5% | 96% | 33.6% |  | 10.8% |  | 
5 | COc1ccc(N/N=C/c2ccc3c(c2)Sc2ccccc2N3C)cc1 | 84.5% | 98.6% | 81.1% | 63.9% | 44.4% | 77% | 10.8% | 28.1% | 100% | 98% | 65.9% | 42.1% | 114% | 51.6% | 26.2% |  | 73.6% | 38.8% | 79.3% | 
6 | COc1cccc(-c2nn(-c3ccccc3)cc2-c2ccnc(-c3cccnc3)c2)c1 | 89.6% | 96.7% | 97.6% | 104% | 70.6% | 81.2% | 86.6% | 87.4% | 100% | 87.4% | 93.3% | 62.1% | 104% | 92.6% | 102% | 98.6% | 99% | 88.1% | 101% | 
7 | CC(C)n1cc(C2=C(c3cccc4ccccc34)C(=O)NC2=O)c2cc(Br)ccc21 | 43.1% | 43.1% | 82.6% | 60.4% | 57.8% | -0.736% (active) | 60% | 1.07% (active) | 90.7% | 73.8% | 85% | 58% | 109% | 53.8% | 27.9% | -8.37% (active) | 52.8% | 49% | 75.4% | 
8 | O=C(Nc1cccc2c1C(=O)c1cccc(NC(=O)c3ccc(C(=O)Nc4cccc5c4C(=O)c4cccc(NC(=O)c6ccccc6)c4C5=O)cc3)c1C2=O)c1ccccc1 | 105% | 112% | 105% | 101% | 87.7% | 105% | 89% | 102% | 103% | 73.1% | 86.5% | 72.9% | 121% | 99.9% | 108% | 117% | 115% | 75.2% | 96.6% | 
9 | CCOC(=O)/C=C1\S/C(=N\Nc2cc(=O)[nH]c3ccc(OC)cc23)N(c2ccccc2)C1=O | 93.3% | 108% | 95% | 92.9% | 99.3% | 103% | 100% | 97.3% | 108% | 106% | 106% | 82.4% | 117% | 96.8% | 88.5% | 112% | 65.1% | 95.4% | 96.8% | 
10 | Fc1ccc(/C=C/c2cc(/C=C/c3ccc(F)cc3)n(-c3cc(F)cc(F)c3)n2)cc1 | 103% | 78.7% | 105% | 117% |  | 100% | 85.7% | 102% | 101% | 90.8% |  |  | 82.5% | 99% | 90.6% | 95.6% | 3.7% (active) | 103% | 102% | 91
11 | CN1CCN(CCCNC(=O)c2c3c(n4ccccc24)C(=O)c2ncccc2C3=O)CC1 | 4.07% (active) | 0.534% (active) | -4.84% (active) | -15.7% (active) | -1.89% (active) | -96% (active) | -23.7% (active) | -31.7% (active) | 61.5% | 9.41% (active) |  | 32.2% | 56.7% | 7.62% (active) | 75.4% | 45.8% | -11.5% (active) | -35.1% (active) | -48.5% (active) | 
12 | N#C/C(Sc1nc2sc3c(c2c(=O)n1Cc1ccccc1)CCCC3)=C1/SC=C(c2ccc(Cl)cc2)N1c1ccccc1 | 117% | 98.7% | 82.3% | 72.8% | 84.2% | 95.9% | 90.3% | 82.1% | 109% | 106% | 106% | 63.7% | 107% | 92.7% | 91.4% | 120% | 0.897% (active) | 92.3% | 98% | 
13 | O=C1NCCS(=O)(=O)/C1=C\C=C\c1cccc(C(F)(F)F)c1 | 10.2% | 16.8% | 49.6% | 36% | 37.5% | 34.5% | -15% (active) | -73.6% (active) | 28.7% | 54.8% | 82.3% |  | 33.6% | 12.7% | 55.4% | 56.9% | 0.774% (active) | 8.72% (active) | 24.3% | 
14 | O=C(Nc1ccc2c(c1)-c1ccccc1C2)C1CC(=O)N(c2ccc3c(c2)OCO3)C1 (stereo not given) | 89.3% [50 µM] | 64.6% [50 µM] | 46.4% [50 µM] | 19% [50 µM] | 33.1% [50 µM] | 56% [50 µM] | 44.3% [50 µM] | 63.1% [50 µM] | 33.4% [50 µM] | 89.2% [50 µM] | 78.1% [50 µM] | 97.7% [50 µM] | 60.6% [50 µM] | 64.5% [50 µM] | 61% [50 µM] | 26.1% [50 µM] | 100% [50 µM] | 99.7% [50 µM] | 73% [50 µM] | 
15 | c1ccc2cc(Cn3cc[n+](Cc4ccc5ccccc5c4)c3)ccc2c1 |  | -31% (active) | 29.8% | 21.8% | 15.4% | -46.4% (active) | 10.3% | 37.5% | 20.3% | -11.5% (active) | 51.7% |  | 8.12% (active) | 90.6% | 96% | 75.9% | 21.7% | 25% | 18.2% | 19.3
16 | CSc1nn2c(-c3cc4cc(Br)ccc4oc3=O)ccnc2c1C#N |  | 114% | 105% | 102% | 105% | 101% | 99.7% | 97.4% | 105% | 104% | 92.2% | 89.8% | 157% | 105% | 92.9% | 104% | 101% | 104% | 102% | 90.5
17 | Oc1c(Cl)cc(Cl)c2ccc(CN3CCNCC3)nc12 |  | 105% | 41.9% | 26.8% |  | 42.8% | 33.3% | 45.3% | 62.3% | 66.8% | 48.7% | 3.7% (active) | 56.3% | 31.1% | 21.8% | 63.3% | 36.1% | 39.7% | 42.8% | 45.9
